Screening results deposited in PubChem BioAssay by The Scripps Research Institute Molecular Screening Center.
CHO-K1 Ca ag = nonselective activator or artifact in parental CHO-K1 cells; AID 602248; activation, % at 3 µM; 360,000 compounds, 0.48% hits; Fluo-8 calcium fluorescence; scaled to maximal ATP response, vehicle zero; in the data active means activation above about 15%;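 further: untransfected CHO-K1 host cells lacking M1 receptor as counterscreen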
CHO-K1 Ca antag = M1 antagonist counterscreen hit in parental CHO-K1 cells; ATP-induced calcium, Fluo-8 fluorescence; inhibition, % at 3 µM; 360,000 compounds, 0.6% hits;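 active means inhibition above a per-plate cutoff, the plate's mean sample inhibition plus 3 SD, cut at about 24% in these data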;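 further: 0% = DMSO plus EC80 ATP and 100% = DMSO alone without ATP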
M1 ag = agonists of human M1 muscarinic receptor | P11229 | CHO-K1 hM1, Fluo-8 calcium fluorescence, agonist mode; 0% DMSO, 100% acetylcholine EC100 | activation, % at 3 µM | 360,000 compounds, 0.33% hits | AID 588814;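 active means activation above the run's mean compound activation plus 3 SD, cut at about 16% in these data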;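 further: peak over basal fluorescence ratio within a 140 s kinetic read after compound addition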
Target sequence (P11229 whole entry, looked up): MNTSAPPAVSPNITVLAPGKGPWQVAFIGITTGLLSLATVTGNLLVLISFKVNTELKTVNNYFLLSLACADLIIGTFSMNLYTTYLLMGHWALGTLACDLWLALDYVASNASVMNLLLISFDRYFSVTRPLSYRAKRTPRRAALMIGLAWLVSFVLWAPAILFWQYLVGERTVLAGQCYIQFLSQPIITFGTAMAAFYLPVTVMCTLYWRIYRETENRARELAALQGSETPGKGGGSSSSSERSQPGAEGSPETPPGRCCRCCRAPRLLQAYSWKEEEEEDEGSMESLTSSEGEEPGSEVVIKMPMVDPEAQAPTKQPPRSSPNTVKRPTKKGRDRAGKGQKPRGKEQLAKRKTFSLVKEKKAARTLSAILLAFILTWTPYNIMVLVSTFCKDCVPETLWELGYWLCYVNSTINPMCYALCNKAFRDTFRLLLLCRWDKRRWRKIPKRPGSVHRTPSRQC
M1 PAM = positive allosteric modulators of human M1 muscarinic receptor; CHO-K1 hM1, Fluo-8 calcium fluorescence, ACh EC20; 0% = ACh EC20, 100% = maximal ACh; 360,000 compounds, 0.088% hits; activation, % at 3 µM; P11229; AID 588819; in the data active means activation above about 19%, passing the limit was not always enough
M1 antag = human CHRM1 antagonism; 360,000 compounds, 1.3% hits; P11229; AID 588852; inhibition, % at 3 µM; CHO-K1 hM1, Fluo-8 calcium fluorescence, ACh EC80 antagonist;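 active means percent inhibition above its own plate's cutoff, namely the mean of that plate's compound wells plus 3 SD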;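 further: peak over basal fluorescence ratio during 140 s after agonist addition; 0% = ACh EC80 plus DMSO and 100% = DMSO alone without agonist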
M1 PAM parental = M1 PAM counterscreen hit in parental CHO-K1 cells; ATP EC20, Fluo-8 calcium fluorescence; 0% at ATP EC20, 100% at ATP max; activation, % at 3 µM; 360,000 compounds, 0.02% hits; AID 602247;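 active means activation above the run cutoff, the mean activation of all test compounds plus 3 SD, cut at about 40% in these data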;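 further: peak over basal fluorescence ratio in a 140 s read after ATP addition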
Starred values were filed as active, the others as inactive; nt = not tested or not shown. Sampled rows, rich in hits. Any-hit rate of the full collection: about 2.3%.

SMILES	CHO-K1 Ca ag	CHO-K1 Ca antag	M1 ag	M1 PAM	M1 antag	M1 PAM parental
O=C(Cc1ccccc1)NC(NC(=O)Cc1ccccc1)c1cccc([N+](=O)[O-])c1	0	-5	-5	9	-6	11
O=S1(=O)CCC(NC(=S)Nc2ccc3ccccc3c2)C1 (stereo not given)	1	-7	-2	6	-10	-5
COc1ccc(CC(=O)Nc2cccnc2)cc1	0	16	-1	10	-16	-21
COc1ccc(C(=O)NNC(=S)NC(=O)C(C)(C)C)cc1	86*	15	77*	-24	29	-31
Cc1cc(N2CCCCC2)nc(NCc2ccccc2)n1	20*	13	21*	-24	16	0
Cc1ncc(C[n+]2csc(CCOC(=O)C34CC5CC(CC(C5)C3)C4)c2C)c(N)n1	0	3	-15	-18	9	-4
O=[N+]([O-])c1cccc(/C=N/NC2CCS(=O)(=O)C2)c1 (stereo not given)	0	-4	-4	10	-14	6
O=C(O)CSc1cn(Cc2ccccc2)c2ccccc12	1	-9	-3	9	-12	13
COc1ccc(-c2nc(N)ncc2-c2csc(C)n2)c(O)c1OC	0	-5	-2	-7	8	6
COc1cc(OC)c(C2C=CC(=O)CC2)c(OC)c1 (stereo not given)	0	-24	nt	nt	nt	20
NC(=O)CCN1CCN(CCOC2Cc3cc(Cl)ccc3Sc3ccccc32)CC1 (stereo not given)	4	-5	-11	-8	-2	12
Cc1ccc(S(=O)(=O)N2CCN(C(=O)C3CSC4(C)CCC(=O)N34)CC2)cc1C (stereo not given)	0	1	-3	4	-3	19
CC(=O)c1cccc(CN2CCC(C(=O)Nc3ccc(Oc4cccnc4)cc3)CC2)c1	1	12	-6	-12	30*	-28
CC(C)C[C@H]1CN([C@@H](Cc2ccccc2)CN2CCC[C@@H]2CN2C(=O)C(=O)NC[C@@H]2Cc2ccc(O)cc2)C(=O)C(=O)N1CC1CCCCC1	0	30*	7	2	15	-8
O=C(C1CCC(=O)N(C2CC2)C1)N1CCN(c2cccc(Cl)c2)CC1 (stereo not given)	0	-2	-5	-3	9	-1
CCOC(=O)C1CCCN(Cc2nc(N)nc(Nc3ccccc3OC)n2)C1 (stereo not given)	1	-11	20*	15	-9	20
Cc1ccccc1S(=O)(=O)Cc1ccc(C(=O)N2CCN(c3cccc(C)c3C)CC2)o1	7	26*	3	-6	25	4
COc1ccc(C(=O)OCC(=O)Nc2ccc(OC(F)F)cc2)c(OC)c1	0	25*	-5	3	-2	-6
N#CC(C#N)=C(Nc1ccc(F)cc1)SCc1cccc(Br)c1	10	26*	3	-10	24	16
Cc1cc(N2CCCC2=O)cc(C)c1S(=O)(=O)NCCOc1ccc(C(C)(C)C)cc1	14	27*	6	-17	39*	5
COc1ccc(CN(CCC(c2ccc(F)cc2)C2CCOC(C)(C)C2)C(=O)c2ccco2)cc1 (stereo not given)	5	2	-8	-24	26*	5
CCOC(=O)C1CCCN(C(=O)c2cccc(NC(=O)C(CC)CC)c2)C1 (stereo not given)	0	24*	-2	6	-2	-19
Cc1ccc(S(=O)(=O)N2CCCCC2)cc1C(=O)Nc1ccc(S(=O)(=O)Nc2ncccn2)cc1	1	-19	-2	3	-4	20
N#CC1=C(N)Oc2nc(-c3ccccc3)[nH]c2C1c1cccnc1 (stereo not given)	0	32*	-4	0	-4	-7
COc1ccc(C(=O)NC(=S)NNC(=O)c2ccccc2C)cc1	85*	24*	85*	-22	19	-31
SMILES	CHO-K1 Ca ag	CHO-K1 Ca antag	M1 ag	M1 PAM	M1 antag	M1 PAM parental
COc1cccc(NC(=O)N(C)C[C@H]2Oc3cc(Br)ccc3S(=O)(=O)N([C@H](C)CO)C[C@H]2C)c1	0	28*	-3	-12	20*	-7
COC(=O)c1[nH]c2cccc(OC)c2c1NC(=O)CN(C)CC1OCCO1	0	24*	-6	0	0	-7
O[C@H]1CN(CC2CCCCC2)[C@@H](c2ccc(Cl)cc2)C[C@@H]1n1cc(C2CC2)nn1	0	-3	-2	-15	37*	10
CC1CC(C)CN(C(=O)C(C)N2CCN(S(=O)(=O)c3ccc(Br)s3)CC2)C1 (stereo not given)	0	-17	-4	-2	-1	15
COC(=O)c1cccc(C(=O)N2CCC(CO)(Cc3ccccc3Cl)CC2)c1	7	-8	3	-1	1	10
CC(C)[C@H](NC(=O)[C@H](CCCN=C(N)N)NC(=O)NC(Cc1ccccc1)C(=O)O)C(=O)NC(C=O)CCCN=C(N)N (stereo not given in full)	0	27*	-3	-2	-14	-6
O=C(Nc1cccc(Cl)c1N1CCOCC1)c1cccnc1Cl	22*	-1	4	11	-2	8
Cc1c(C=C(C#N)c2ccc([N+](=O)[O-])cc2)c(=O)n(-c2ccccc2)n1C	0	-9	-7	-21	30*	9
Cc1ccc(NC(N)=S)cc1C	0	8	-4	7	-2	12
COCCNC(=S)N(CCO)Cc1cc2cc3c(cc2[nH]c1=O)OCO3	1	-5	-5	2	3	11
COc1cc2nc(C3CCC3)nc(N3CCN(c4ccccc4OC)CC3)c2cc1OC	2	-14	-9	-25	66*	14
CN(Cc1ccncc1)C(=O)[C@@H]1CCCN1C(=O)[C@@H]1CCCN1	0	-19	nt	nt	nt	-4
CCOC(=O)C(=O)Nc1ccccc1C(=O)Nc1ccc(OC)cc1	0	-13	-4	6	-12	14
COCc1ccc(CN2CCCCC2C(=O)Nc2ccc(Oc3ccccc3)nc2)o1 (stereo not given)	2	-9	-5	-22	47*	14
NC1=NC(=O)C2(COC(c3cccnc3)OC2)S1 (stereo not given)	1	1	-1	13	-8	13
CC(C)CNC(=S)N1CCC(c2nc(-c3ccc(F)cc3)no2)CC1	12	15	-4	-15	33*	-10
O=C(Nc1ccc(Cl)cc1)N1CCC(c2nc(-c3cccs3)no2)CC1	6	-6	-9	-14	13	3
CCOC(=O)CSc1nc2sc3c(c2c(=O)n1C1CCCCC1)CCN(C)C3	0	1	-7	-25	24*	8
COc1ccc(CNC(=O)C(c2ccc(C)o2)N(Cc2cccs2)C(=O)Cc2cccs2)cc1 (stereo not given)	6	8	5	-18	40*	7
CCc1nc2ccc(C(=O)Nc3cc(-c4ccccc4)ccc3OC)cn2c1N(C=O)CCC(C)C	1	-9	1	13	-12	13
c1ccc(-c2ccc(CN3CCN(c4ncccn4)CC3)cc2)cc1	0	25*	-6	-15	15	-8
COc1ccc(OC)c(NC(=O)CSc2ccc(-c3cccnc3)nn2)c1	3	-11	-3	-1	2	-16
CC(CNS(=O)(=O)c1ccc2c(c1)NC(=O)CCS2)c1ccccc1 (stereo not given)	18*	2	0	2	-5	5
CC(C)C(NC(=O)OCc1ccccc1)C(=O)NC(Cc1ccc(O)cc1)C(=O)O (stereo not given)	1	-5	-3	5	-9	-11
